# From the supplement of paper PMC11732987, “Enantioselective OTUD7B fragment discovery through chemoproteomics screening and high-throughput optimisation” (Communications Chemistry, 2025)
# A number with no mark means an inactive call.
# Experiments:
# Assay in all cases: log2 ratio of Biotin-Ahx-Ub-VS probe labelling (fragment/DMSO); higher = less target engagement (more negative = stronger competition), active = hit call of the paper (q ≤ 0.05, log2 ratio ≤ -1)
# Settings in all cases: compound concentration: 200 uM; treatment time: 3 h
# USP19 = target: T1, USP19 (UniProt O94966)
# T1 sequence (whole entry): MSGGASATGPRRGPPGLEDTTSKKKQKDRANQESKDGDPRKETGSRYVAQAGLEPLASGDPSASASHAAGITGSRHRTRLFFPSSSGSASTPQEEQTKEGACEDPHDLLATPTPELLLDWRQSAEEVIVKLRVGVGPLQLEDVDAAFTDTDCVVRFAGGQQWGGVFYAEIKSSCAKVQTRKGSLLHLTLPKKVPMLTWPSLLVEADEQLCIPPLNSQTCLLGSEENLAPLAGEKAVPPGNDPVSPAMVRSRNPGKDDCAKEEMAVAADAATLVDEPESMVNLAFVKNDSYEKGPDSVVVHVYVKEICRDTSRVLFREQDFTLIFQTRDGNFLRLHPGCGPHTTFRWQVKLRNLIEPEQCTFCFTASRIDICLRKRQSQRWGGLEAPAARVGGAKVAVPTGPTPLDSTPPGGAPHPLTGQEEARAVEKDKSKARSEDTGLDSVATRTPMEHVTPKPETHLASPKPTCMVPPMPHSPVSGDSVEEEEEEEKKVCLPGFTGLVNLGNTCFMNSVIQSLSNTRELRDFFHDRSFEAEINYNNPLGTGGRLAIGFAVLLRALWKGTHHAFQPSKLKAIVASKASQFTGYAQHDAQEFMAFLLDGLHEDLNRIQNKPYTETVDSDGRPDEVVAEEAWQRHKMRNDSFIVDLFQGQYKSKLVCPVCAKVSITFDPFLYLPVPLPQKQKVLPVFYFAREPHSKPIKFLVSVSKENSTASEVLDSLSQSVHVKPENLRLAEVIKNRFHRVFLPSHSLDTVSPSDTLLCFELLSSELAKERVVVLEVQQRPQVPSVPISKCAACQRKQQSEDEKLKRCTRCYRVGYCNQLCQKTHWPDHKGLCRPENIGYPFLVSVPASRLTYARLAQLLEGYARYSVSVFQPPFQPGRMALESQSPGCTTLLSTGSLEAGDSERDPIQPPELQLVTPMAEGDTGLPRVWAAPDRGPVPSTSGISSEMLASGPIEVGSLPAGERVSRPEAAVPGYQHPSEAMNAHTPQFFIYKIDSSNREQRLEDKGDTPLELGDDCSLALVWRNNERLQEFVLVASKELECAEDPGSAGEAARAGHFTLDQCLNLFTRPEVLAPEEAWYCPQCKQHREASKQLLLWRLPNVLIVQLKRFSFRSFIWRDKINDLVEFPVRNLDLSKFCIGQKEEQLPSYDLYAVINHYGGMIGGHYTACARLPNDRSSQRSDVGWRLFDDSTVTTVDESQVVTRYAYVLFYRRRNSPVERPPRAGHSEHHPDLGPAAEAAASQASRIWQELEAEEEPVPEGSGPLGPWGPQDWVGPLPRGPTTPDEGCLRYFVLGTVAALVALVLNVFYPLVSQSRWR
# Outline: (§1)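 Triplicate samples of HEK293T lysate, 495 µg each, received fragment at 200 µM or vehicle for 3 h, followed by Biotin-Ahx-Ub-VS (0.5 µM final) for 1 h. After NeutrAvidin enrichment of labelled DUBs and LysC/trypsin digestion, peptides were run by diaPASEF LC-MS/MS. The values are average log2 fragment/vehicle ratios from global-median-normalised Spectronaut label-free quantities, tested by unpaired t-test on proteins having ≥2 unique peptides.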
# USP22 = target: T2, USP22 (UniProt Q9UPT9)
# T2 sequence (whole entry): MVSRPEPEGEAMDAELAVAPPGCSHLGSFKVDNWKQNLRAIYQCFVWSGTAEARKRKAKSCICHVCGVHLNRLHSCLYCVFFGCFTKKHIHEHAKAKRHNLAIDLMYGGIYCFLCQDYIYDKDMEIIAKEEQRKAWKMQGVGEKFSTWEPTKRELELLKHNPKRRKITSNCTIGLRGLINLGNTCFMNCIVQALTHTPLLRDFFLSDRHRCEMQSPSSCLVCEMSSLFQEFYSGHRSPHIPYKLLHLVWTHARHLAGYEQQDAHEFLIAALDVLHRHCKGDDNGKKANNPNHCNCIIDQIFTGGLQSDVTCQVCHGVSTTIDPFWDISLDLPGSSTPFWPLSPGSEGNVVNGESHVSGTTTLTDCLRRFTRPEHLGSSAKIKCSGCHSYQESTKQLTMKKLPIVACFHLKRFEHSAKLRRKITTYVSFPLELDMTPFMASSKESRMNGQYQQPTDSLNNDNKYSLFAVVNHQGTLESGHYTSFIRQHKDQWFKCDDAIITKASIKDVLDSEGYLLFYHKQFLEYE
# Outline: as §1
# USP24 = USP24 (UniProt Q9UPU5)
# Sequence of USP24 (Q9UPU5 whole entry): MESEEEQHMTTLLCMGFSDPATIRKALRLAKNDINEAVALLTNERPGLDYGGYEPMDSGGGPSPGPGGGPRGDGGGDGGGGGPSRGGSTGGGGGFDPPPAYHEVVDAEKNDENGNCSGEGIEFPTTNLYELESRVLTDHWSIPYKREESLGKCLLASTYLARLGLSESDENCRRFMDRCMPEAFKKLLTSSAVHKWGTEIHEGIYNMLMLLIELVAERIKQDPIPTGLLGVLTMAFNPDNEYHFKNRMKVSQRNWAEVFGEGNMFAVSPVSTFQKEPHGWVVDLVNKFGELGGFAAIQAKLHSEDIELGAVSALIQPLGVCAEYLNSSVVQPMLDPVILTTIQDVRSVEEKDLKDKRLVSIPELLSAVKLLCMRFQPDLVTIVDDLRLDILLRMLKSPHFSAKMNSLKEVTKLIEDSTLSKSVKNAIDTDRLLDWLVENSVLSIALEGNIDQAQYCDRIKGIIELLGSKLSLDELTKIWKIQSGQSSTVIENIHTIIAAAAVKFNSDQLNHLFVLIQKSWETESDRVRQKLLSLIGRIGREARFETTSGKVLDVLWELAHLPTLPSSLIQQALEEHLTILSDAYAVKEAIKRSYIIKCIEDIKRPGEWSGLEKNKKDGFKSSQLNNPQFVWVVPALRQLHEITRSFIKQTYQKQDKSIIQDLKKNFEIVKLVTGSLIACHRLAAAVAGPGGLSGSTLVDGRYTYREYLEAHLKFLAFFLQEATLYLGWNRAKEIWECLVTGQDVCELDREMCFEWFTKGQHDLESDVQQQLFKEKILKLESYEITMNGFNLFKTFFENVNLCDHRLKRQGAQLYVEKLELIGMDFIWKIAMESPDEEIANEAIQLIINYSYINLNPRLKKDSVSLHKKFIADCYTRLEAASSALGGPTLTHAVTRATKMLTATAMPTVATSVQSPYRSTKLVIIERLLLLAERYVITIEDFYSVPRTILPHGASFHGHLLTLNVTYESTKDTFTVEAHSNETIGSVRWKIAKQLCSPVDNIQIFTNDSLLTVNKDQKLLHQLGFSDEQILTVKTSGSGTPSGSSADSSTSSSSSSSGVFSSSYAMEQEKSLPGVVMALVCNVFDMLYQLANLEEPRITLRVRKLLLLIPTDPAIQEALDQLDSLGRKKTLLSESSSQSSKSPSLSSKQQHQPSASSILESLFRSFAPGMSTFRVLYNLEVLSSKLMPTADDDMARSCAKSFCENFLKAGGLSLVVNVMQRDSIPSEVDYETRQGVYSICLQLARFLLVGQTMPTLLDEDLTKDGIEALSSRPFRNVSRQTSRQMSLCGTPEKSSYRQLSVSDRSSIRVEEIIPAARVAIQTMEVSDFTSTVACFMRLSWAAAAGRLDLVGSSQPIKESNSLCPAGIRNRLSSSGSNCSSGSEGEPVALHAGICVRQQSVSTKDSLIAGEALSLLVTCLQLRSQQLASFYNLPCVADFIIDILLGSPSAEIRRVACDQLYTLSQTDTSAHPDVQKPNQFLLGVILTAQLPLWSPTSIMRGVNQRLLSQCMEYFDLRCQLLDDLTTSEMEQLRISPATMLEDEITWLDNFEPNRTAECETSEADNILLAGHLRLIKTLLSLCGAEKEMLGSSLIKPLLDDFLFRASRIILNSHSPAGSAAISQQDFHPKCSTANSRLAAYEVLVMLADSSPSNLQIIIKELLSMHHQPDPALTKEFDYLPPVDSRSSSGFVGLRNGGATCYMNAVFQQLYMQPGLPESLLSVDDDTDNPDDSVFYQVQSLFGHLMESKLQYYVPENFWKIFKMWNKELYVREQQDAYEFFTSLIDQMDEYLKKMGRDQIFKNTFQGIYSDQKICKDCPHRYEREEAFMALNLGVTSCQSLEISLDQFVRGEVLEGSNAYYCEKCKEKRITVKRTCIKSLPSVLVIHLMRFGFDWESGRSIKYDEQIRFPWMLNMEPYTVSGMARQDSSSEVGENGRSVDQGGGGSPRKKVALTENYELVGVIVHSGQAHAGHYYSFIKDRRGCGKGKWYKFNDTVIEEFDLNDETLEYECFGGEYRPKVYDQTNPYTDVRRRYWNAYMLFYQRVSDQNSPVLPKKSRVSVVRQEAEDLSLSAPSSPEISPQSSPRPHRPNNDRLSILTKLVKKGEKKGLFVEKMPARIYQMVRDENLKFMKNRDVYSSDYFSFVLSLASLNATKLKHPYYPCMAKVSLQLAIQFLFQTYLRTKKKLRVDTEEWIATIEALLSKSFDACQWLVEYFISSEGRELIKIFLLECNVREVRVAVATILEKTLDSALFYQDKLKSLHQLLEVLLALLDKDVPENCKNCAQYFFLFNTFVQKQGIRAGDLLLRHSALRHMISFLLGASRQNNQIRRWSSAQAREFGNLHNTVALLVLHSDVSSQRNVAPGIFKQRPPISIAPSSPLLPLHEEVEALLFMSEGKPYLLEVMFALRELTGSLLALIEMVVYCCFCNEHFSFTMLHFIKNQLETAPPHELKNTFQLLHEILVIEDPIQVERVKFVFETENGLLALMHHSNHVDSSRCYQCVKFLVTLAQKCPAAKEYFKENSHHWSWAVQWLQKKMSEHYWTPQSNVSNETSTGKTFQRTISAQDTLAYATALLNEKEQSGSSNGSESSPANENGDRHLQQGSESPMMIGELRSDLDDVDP
# Outline: as §1
# USP25 = target: T3, USP25 (UniProt Q9UHP3)
# T3 sequence (whole entry): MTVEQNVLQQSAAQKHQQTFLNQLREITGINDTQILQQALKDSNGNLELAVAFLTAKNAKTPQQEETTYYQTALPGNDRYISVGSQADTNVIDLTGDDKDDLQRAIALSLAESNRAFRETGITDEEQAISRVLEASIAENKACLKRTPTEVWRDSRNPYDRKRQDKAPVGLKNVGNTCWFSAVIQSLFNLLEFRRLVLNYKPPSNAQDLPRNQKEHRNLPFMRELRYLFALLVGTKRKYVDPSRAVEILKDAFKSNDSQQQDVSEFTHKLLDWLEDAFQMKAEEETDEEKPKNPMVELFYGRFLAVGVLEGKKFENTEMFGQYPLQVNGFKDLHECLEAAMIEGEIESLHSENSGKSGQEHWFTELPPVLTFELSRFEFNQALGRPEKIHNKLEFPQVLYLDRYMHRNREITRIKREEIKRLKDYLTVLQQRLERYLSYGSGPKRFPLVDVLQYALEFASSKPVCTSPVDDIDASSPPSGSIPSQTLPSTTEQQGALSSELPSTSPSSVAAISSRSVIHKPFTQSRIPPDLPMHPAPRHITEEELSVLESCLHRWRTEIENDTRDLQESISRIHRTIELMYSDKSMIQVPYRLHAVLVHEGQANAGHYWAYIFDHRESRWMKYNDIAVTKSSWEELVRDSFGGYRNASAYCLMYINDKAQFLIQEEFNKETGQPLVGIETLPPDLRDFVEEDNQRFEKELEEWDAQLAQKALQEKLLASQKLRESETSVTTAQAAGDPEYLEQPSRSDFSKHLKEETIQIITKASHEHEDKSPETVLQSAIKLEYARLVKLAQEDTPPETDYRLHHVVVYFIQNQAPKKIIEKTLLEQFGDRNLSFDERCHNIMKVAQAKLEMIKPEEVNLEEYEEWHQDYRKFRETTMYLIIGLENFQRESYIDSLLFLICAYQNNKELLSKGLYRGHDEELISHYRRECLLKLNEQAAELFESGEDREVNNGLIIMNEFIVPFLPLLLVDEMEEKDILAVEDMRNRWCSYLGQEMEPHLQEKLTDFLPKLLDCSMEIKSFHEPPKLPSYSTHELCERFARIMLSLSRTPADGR
# Outline: as §1
# USP28 = target: T4, USP28 (UniProt Q96RU2)
# T4 sequence (whole entry): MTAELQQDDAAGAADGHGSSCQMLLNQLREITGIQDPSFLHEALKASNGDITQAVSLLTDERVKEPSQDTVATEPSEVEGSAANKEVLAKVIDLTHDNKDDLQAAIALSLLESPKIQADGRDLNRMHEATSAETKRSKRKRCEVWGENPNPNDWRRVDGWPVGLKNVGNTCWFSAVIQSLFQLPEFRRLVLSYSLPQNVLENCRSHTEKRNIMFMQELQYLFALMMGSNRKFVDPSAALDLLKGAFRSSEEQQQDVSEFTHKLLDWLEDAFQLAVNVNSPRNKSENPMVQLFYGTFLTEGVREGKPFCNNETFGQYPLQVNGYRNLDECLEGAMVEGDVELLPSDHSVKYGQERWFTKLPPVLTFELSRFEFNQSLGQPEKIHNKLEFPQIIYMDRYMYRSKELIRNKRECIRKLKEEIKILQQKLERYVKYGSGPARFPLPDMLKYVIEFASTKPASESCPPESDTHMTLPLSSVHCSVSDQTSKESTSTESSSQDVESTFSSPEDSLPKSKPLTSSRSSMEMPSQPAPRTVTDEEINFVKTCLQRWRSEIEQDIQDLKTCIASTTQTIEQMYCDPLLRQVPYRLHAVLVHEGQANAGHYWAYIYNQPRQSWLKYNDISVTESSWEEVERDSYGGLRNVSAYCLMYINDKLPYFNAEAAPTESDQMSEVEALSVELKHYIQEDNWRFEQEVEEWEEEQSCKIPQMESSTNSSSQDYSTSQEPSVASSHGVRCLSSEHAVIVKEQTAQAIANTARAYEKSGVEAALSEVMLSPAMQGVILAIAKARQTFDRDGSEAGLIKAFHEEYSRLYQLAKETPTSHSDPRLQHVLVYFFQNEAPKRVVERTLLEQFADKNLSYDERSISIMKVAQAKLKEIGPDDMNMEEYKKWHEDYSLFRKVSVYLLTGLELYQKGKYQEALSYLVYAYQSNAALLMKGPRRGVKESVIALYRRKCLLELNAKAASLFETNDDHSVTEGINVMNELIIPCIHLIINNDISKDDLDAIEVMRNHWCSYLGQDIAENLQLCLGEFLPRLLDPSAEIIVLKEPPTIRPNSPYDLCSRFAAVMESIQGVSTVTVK
# Outline: as §1
smiles,measurement,setting,value
O=C(CCl)N1c2ccccc2NC(=O)C12CCCC2,log2 ratio of Biotin-Ahx-Ub-VS probe labelling,USP19,-0.0862
same,log2 ratio of Biotin-Ahx-Ub-VS probe labelling,USP22,0.00548
same,log2 ratio of Biotin-Ahx-Ub-VS probe labelling,USP24,-2.66 (active)
same,log2 ratio of Biotin-Ahx-Ub-VS probe labelling,USP25,-0.252
same,log2 ratio of Biotin-Ahx-Ub-VS probe labelling,USP28,-0.397
